In experiment [1] the test system is PRMT1 (protein arginine N-methyltransferase 1). Put plainly: small molecules binding arginine methyltransferase PRMT1 – biochemical, small-molecule microarray, 635 nm fluorescence, primary screen (AID 1088).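 Also: binding of Prmt1 protein to compounds spotted on small-molecule microarray slides.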 To be noted: higher = more signal.
Experiment [2] can be described thus: growth effects on S. cerevisiae YJM789 – YJM789 clinical isolate, OD600, 24 h, basal, primary screen (AID 1089).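 Also: growth of clinical yeast isolate S. cerevisiae YJM 789 seeded 1000 cells per well; test concentration not given here.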 Conditions: higher = more signal, called active from +8 up or from −8 down.
A short description of experiment [3]: S. pombe growth modifiers, basal conditions – strain 972, OD600, 24 h, no modulator, primary screen (AID 1090).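 Also: basal condition with compound alone and no growth modifier present; test concentration not given here.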 Conditions: S. pombe 972 growth, higher = more signal, called active from +8 up or from −8 down.
A short description of experiment [4]: budding yeast growth modifiers under rapamycin – strain BY4716, OD600, 96 h, primary screen (AID 1091). Also: test concentration not given here. To be noted: S. cerevisiae BY4716 + rapamycin, higher = more signal, called active from +8 up or from −8 down.
For experiment [5], the target named is Torsin-1A-interacting protein 2 (Homo sapiens) (UniProt Q8NFQ8). Briefly: small molecules binding lysate-expressed LULL1 – cell lysate, human LULL1 lysate, 635/667 nm fluorescence, primary screen (AID 1092).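 Also: probe is lysate of COS7 cells overexpressing human LULL1; score merges per-feature 667 nm fluorescence with signal-to-noise.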 To be noted: small-molecule microarray, hLULL1 lysate binding, 635 nm fluorescence; higher = more signal.
Torsin-1A-interacting protein 2 (Homo sapiens), sequence (Q8NFQ8 whole entry, looked up): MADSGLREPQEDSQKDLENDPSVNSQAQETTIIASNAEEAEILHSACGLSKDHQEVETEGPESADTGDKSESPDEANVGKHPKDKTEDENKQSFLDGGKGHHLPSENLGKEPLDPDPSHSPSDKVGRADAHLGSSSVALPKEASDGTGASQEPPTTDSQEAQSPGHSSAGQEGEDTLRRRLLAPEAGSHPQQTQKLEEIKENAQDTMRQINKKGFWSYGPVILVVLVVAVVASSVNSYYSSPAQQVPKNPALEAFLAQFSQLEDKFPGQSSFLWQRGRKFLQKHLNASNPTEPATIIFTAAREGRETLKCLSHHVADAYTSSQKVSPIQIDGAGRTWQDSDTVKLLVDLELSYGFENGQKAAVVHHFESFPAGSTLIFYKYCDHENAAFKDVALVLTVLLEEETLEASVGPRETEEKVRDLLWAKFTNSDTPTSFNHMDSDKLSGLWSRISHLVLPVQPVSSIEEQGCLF
A short description of experiment [6]: optical density change of DRC41 E. coli – strain DRC41, OD650, 24 h, E. coli filamentation project, primary screen (AID 1093).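 Also: MC1000 strain lacking acrAB efflux and sulA so SOS filamentation is blocked; test concentration not given here.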 To be noted: E. coli DRC41 growth, higher = more signal, called active from +8 up or from −8 down.
Experiment [7] in a line: probe aLefty2 binding to arrayed compounds – biochemical, biotinylated probe, 635/667 nm fluorescence, primary screen (AID 1094).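 Also: score merges spot fluorescence near 667 nm with spot signal-to-noise ratio.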 Conditions: small-molecule microarray, higher = more signal.
Experiment [8] relates to Noggin (protein binding on small-molecule microarray). Put plainly: small molecules binding Noggin protein – biochemical, 635/667 nm fluorescence, primary screen (AID 1095).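 Also: score merges 667 nm feature fluorescence with signal to noise over triplicate slides.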 Conditions: 635 nm fluorescence, higher = more signal.
For experiment [9], the target named is Neurogenic locus notch homolog protein 3 (Homo sapiens) (UniProt Q9UM47). Briefly: small molecules binding NOTCH3 protein – biochemical, 635/667 nm fluorescence, primary screen (AID 1096). Conditions: small-molecule microarray, 635 nm fluorescence, higher = more signal.
Neurogenic locus notch homolog protein 3 (Homo sapiens), sequence (Q9UM47 whole entry, looked up): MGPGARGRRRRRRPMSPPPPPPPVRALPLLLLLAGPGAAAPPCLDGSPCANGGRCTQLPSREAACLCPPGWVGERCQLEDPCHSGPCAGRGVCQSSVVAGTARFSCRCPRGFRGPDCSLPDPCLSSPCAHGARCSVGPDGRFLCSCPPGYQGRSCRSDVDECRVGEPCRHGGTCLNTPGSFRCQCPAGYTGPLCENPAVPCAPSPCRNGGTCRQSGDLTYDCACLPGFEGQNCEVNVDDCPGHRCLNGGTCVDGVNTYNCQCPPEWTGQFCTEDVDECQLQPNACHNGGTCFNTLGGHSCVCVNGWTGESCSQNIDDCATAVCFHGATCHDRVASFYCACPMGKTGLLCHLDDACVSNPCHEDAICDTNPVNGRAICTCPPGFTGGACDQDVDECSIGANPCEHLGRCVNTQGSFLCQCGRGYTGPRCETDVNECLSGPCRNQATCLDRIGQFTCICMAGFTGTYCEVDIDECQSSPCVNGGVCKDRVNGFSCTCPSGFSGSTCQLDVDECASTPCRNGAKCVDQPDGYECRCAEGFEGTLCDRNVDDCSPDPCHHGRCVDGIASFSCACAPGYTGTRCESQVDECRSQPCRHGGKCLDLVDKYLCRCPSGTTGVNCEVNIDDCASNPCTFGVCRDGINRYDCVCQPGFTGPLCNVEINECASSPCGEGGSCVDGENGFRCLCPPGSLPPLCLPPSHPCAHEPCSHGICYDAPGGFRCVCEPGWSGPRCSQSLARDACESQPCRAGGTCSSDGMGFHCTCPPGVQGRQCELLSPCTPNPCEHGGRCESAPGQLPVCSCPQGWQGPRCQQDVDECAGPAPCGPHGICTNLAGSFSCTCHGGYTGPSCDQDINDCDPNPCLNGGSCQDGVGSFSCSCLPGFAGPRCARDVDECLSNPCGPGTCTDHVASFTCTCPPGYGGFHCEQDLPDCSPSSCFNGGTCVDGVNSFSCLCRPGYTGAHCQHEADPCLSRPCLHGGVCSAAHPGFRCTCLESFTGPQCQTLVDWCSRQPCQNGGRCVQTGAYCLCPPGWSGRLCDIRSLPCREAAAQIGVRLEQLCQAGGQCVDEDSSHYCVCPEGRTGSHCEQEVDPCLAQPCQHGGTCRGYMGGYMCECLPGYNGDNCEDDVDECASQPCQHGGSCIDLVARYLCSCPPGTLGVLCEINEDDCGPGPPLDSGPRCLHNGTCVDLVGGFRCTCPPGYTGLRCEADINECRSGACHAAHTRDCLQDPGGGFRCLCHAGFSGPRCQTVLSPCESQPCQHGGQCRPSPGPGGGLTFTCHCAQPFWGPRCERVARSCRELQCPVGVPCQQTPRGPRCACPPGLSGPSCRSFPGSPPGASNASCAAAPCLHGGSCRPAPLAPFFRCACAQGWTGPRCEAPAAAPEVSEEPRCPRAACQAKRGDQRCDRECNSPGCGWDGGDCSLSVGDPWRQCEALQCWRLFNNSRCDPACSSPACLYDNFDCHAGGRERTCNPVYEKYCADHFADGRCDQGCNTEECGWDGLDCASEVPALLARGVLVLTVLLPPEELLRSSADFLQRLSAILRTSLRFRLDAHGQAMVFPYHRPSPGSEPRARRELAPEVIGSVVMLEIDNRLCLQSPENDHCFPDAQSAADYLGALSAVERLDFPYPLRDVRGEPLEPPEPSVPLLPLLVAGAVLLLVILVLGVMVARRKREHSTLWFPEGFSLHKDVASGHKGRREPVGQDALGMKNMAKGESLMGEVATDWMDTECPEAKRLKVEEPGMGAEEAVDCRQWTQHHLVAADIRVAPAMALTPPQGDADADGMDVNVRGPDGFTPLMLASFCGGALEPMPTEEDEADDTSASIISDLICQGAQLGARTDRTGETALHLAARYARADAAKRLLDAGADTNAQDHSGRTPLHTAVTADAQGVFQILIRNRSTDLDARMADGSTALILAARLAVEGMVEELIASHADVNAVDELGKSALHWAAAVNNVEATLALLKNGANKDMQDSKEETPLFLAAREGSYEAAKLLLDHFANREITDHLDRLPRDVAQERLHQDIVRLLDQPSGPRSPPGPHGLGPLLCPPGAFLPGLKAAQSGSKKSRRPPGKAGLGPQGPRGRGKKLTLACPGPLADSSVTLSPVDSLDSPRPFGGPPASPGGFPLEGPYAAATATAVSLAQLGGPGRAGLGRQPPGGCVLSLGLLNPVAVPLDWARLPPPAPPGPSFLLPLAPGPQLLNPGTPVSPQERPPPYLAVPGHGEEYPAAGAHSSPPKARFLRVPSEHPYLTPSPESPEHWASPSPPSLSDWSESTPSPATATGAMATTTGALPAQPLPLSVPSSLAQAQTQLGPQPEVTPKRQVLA
The nature of experiment [10]: probe aEGFR binding to arrayed compounds – biochemical, biotinylated probe, 635/667 nm fluorescence, primary screen (AID 1097).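 Also: probe is a biotinylated anti-EGFR antibody binding compounds printed on slides; score combines fluorescence near 667 nm and signal to noise of each spot.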 To be noted: small-molecule microarray, higher = more signal.
Experiment [11] deals with Plasmodium falciparum Sir2 (PF13_0152, Sir2A). Briefly: Plasmodium falciparum Sir2A binding compounds – biochemical, small-molecule microarray, 635 nm fluorescence, primary screen (AID 1098).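 Also: score merges spot fluorescence intensity with its signal-to-noise ratio.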 Conditions: fluorescence 635 nm, higher = more signal.
Experiment [12] in a line: probe aDKK1 binding to arrayed compounds – biochemical, biotinylated probe, 635/667 nm fluorescence, primary screen (AID 1099).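 Also: score merges 667nm spot fluorescence with signal to noise across triplicate slides; reference of the scale not given here.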 To be noted: small-molecule microarray, higher = more signal.
A short description of experiment [13]: probe aCHRDL2 binding to arrayed compounds – biochemical, biotinylated probe, 635/667 nm fluorescence, primary screen (AID 1100). To be noted: small-molecule microarray, higher = more signal.
Experiment [14] is described as follows: change in splice reporter luminescence, either direction, cell-based, HEK293, spliceosome inhibition project, primary screen (AID 1101).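 Also: HEK293 cells carrying a splicing-competent luciferase reporter gene; test concentration not given here.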 Conditions: HEK293 splicing luciferase reporter, 24 h, higher = more signal, called active from +8 up or from −8 down. (Reporter assays use an easily measured gene product as a stand-in for the process of interest.)
Experiment [15] concerns the target Fibroblast growth factor 10 (Homo sapiens) (UniProt O15520). Put plainly: compounds binding fibroblast growth factor 10 – biochemical, small-molecule microarray, 635 nm fluorescence, primary screen (AID 1102). Conditions: FGF10 binding, fluorescence 635 nm, higher = more signal.
Experiment [16] relates to glycogen synthase kinase-3 (GSK3A per assay name; protocol says GSK3B). Put plainly: compounds binding glycogen synthase kinase-3 – biochemical, small-molecule microarray, 635 nm fluorescence, GSK3A, primary screen (AID 1103). Also: the record names both GSK3A and GSK3B. To be noted: fluorescence 635 nm, higher = more signal.
Experiment [17] has as its target Epidermal growth factor receptor (Homo sapiens) (UniProt P00533). Briefly: compounds binding epidermal growth factor receptor – biochemical, small-molecule microarray, 635 nm fluorescence, primary screen (AID 1104).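 Also: score merges 667 nm emission intensity with spot signal to noise over triplicate slides.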 To be noted: EGFR binding, higher = more signal.
Experiment [18] has as its target Follistatin-related protein 3 (Homo sapiens) (UniProt O95633). Briefly: compounds binding follistatin-related protein 3 – biochemical, small-molecule microarray, 635 nm fluorescence, primary screen (AID 1105).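 Also: score merges emission near 667 nm and signal to noise per printed spot across three slides.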 Conditions: FSTL3 binding, higher = more signal.
The target of experiment [19] is Dickkopf-related protein 1 (Homo sapiens) (UniProt O94907). Put plainly: small molecules binding DKK1 protein – biochemical, small-molecule microarray, 635 nm fluorescence scan, primary screen (AID 1106).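 Also: score merges emission near 667 nm with signal to noise over three replicate slides.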 To be noted: higher = more signal.
Dickkopf-related protein 1 (Homo sapiens), sequence (O94907 whole entry, looked up): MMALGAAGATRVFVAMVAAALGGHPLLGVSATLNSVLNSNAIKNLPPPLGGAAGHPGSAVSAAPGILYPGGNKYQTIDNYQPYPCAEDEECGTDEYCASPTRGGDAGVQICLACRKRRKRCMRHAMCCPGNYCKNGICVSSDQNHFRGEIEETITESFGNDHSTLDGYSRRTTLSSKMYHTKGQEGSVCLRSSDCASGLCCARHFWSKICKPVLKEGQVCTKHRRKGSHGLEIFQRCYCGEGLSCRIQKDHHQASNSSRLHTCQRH
The test system of experiment [20] is Inhibin beta A chain (activin A). Put plainly: small molecules binding activin A – biochemical, small-molecule microarray, 635 nm fluorescence scan, primary screen (AID 1107).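 Also: mouse activin A protein probed at 4.33 µg/mL on printed slides; score merges bound-protein fluorescence near 667 nm with spot signal-to-noise.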 Conditions: INHBA, higher = more signal.

The structures appear in SMILES notation. Activity calls are given as the source filed them.

Fibroblast growth factor 10 (Homo sapiens), sequence (O15520 whole entry, looked up): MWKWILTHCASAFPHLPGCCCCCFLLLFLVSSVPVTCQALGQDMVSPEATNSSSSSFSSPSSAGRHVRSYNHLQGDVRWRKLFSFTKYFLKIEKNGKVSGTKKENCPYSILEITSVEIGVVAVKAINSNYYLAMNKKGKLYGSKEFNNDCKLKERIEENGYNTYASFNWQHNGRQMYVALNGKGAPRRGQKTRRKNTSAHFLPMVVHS
Follistatin-related protein 3 (Homo sapiens), sequence (O95633 whole entry, looked up): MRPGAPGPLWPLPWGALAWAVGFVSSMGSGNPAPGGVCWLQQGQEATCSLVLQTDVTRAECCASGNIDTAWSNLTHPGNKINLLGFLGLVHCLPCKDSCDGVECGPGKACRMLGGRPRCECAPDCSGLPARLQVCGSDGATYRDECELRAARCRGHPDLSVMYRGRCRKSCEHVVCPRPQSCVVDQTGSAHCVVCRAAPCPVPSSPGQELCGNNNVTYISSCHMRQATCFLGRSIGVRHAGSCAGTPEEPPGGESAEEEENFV
Epidermal growth factor receptor (Homo sapiens), sequence (P00533 whole entry, looked up): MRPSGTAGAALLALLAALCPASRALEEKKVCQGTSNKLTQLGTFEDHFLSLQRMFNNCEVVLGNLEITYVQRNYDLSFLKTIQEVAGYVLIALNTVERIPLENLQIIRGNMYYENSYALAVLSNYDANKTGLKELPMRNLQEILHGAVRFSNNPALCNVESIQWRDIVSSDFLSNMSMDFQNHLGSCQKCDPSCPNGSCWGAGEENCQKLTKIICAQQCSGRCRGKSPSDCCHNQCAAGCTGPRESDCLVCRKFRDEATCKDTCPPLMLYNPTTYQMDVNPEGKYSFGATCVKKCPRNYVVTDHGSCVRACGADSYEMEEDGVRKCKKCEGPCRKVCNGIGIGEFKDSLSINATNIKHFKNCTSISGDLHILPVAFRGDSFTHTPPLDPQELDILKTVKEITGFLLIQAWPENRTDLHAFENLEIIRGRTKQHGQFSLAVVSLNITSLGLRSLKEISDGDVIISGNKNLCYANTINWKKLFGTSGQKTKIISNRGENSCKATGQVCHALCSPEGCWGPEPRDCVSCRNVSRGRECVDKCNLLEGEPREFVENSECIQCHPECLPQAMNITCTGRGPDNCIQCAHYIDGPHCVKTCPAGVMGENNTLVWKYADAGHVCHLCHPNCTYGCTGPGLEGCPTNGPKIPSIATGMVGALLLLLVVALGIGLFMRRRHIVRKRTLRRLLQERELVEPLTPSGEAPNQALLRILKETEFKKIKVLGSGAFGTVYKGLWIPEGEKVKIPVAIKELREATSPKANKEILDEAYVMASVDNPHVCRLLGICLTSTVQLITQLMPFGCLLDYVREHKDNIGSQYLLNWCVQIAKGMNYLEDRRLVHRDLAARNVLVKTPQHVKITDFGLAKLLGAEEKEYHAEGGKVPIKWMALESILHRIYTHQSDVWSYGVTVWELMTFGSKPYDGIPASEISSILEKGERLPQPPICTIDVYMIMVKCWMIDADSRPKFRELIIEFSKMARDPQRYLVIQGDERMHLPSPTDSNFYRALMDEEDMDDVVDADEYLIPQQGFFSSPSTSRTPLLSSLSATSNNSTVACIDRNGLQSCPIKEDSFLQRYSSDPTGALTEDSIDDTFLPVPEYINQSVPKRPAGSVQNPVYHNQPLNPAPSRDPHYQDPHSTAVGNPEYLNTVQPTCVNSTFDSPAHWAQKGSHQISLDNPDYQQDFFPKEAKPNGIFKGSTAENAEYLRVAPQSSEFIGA

As to `CC(C)(C)N1C(=O)[C@H]2[C@H]3[C@H](O)[C@H](O)CC(=NOCc4ccccc4)[C@H]3CC[C@H]2C1=O`, the composite z-score in [1] was -0.201; in experiment [5], 0.351; in experiment [7], 0.439; in experiment [8], -0.616; in experiment [9] it was -0.288; in [10] it was -0.125. For the same compound, the composite z-score in [11] was 0.0828; in experiment [12], 0.989; in [13] it was 1.36; in [15], 0.0277; in experiment [16], -0.399; in [17], -0.376. In addition, the composite z-score in experiment [18] is -0.663; in experiment [19], -0.551; in experiment [20], 0.251. Moreover, the z-score in [2] was -0.612 (inactive); in [3], -0.925 (inactive); in [4], -0.22 (inactive); in experiment [6] it was 0.662 (inactive); in experiment [14], 0.453 (inactive).
Regarding `CON=CC[C@@H]1C=C[C@H](OC(C)=O)[C@@H](COC(C)=O)O1`, the composite z-score in experiment [1] is 0.0622; in experiment [5], 0.172; in experiment [7], 0.253; in [8] it was 0.532; in [9] it was -0.0592; in [10], -0.184. Besides, the composite z-score in experiment [11] is 0.0728; in experiment [12], -0.146; in [13] it was -0.0937; in experiment [15], 0.277; in [16], 0.184; in experiment [17] it was 0.393. Moreover, the values for the composite z-score in [18], in experiment [19] and in [20] were 0.727, 0.531 and 1.68, respectively. The z-score is 0.586 (inactive) in experiment [2]; 0.141 (inactive) in experiment [3]; 0.35 (inactive) in experiment [4]; -0.0614 (inactive) in experiment [6]; 0.079 (inactive) in experiment [14].
On to `Cc1ccc(S(=O)(=O)OC[C@H]2CN3[C@H](c4ccc(Br)cc4)[C@@H](C)CC[C@H]3C(=O)O2)cc1`, for which the composite z-score in experiment [1] was 1.23; in experiment [5], 1.3; in experiment [7] it was -0.259; in experiment [8], 1.24; in experiment [9] it was 0.323; in experiment [10] it was -0.136. The composite z-score is 0.579 in [11]; -0.285 in experiment [12]; -0.207 in experiment [13]; 0.725 in experiment [15]; -0.204 in experiment [16]; -0.0807 in experiment [17]. The composite z-score in experiment [18] is -0.0668; in [19], 0.459; in experiment [20], 0.355. Moreover, the z-score in experiment [2] was -0.855 (inactive); in [3] it was -17.8 (active); in [4], -3.38 (inactive); in experiment [6], 2.18 (inactive); in [14] it was -0.649 (inactive).
With `O=C1C[C@@H](O)[C@@H](O)[C@@H]2[C@@H]3C(=O)N(Cc4ccc5c(c4)OCO5)C(=O)[C@@H]3CC[C@H]12`, the composite z-score in [1] was 0.0008; in experiment [5], 0.443; in [7], -0.136; in [8] it was 0.318; in experiment [9], 0.406; in experiment [10], 0.0135. Also, the composite z-score is 0.063 in experiment [11]; -0.312 in [12]; -0.406 in [13]; 0.309 in experiment [15]; 0.7 in experiment [16]; 0.368 in experiment [17]. Further, the figures for the composite z-score in [18], in [19] and in experiment [20] were 0.703, 0.593 and 0.128, respectively. The z-score in experiment [2] is 0.264 (inactive); in experiment [3], -0.587 (inactive); in experiment [4] it was -0.511 (inactive); in experiment [6], 0.378 (inactive); in [14], 1.03 (inactive).
In the case of `CCCNC(=O)OC[C@H]1O[C@H](CCON=C(C)CCN2CCCc3nc(C)c(C)cc32)C=C[C@@H]1Oc1ccc(OC)cc1`, the composite z-score in experiment [1] is 1.55; in experiment [5] it was 2.38; in experiment [7], 0.0408; in experiment [8] it was 0.634; in [9], 0.991; in experiment [10], 0.101. Besides, the composite z-score in [11] was 0.333; in experiment [12], 0.595; in experiment [13], -0.237; in experiment [15] it was 0.653; in experiment [16] it was 0.73; in [17], 0.509. Moreover, the composite z-score in [18] was 0.605; in experiment [19], 0.687; in experiment [20], 0.491. In addition, the z-score in experiment [2] was -0.663 (inactive); in experiment [3], -0.604 (inactive); in experiment [4] it was -0.0042 (inactive); in [6] it was 1.05 (inactive); in experiment [14], 0.304 (inactive).

For the origin of these results see PubChem BioAssay.
